# Experimental data: the supplement of paper PMC3334620
# Over roughly 33,000 sequences, “E-score (-0.5 to 0.5)” has its median near -0.056; the highest 2% begin near 0.38. For the sample, the highest values were picked, then their nearest neighbours and some sequences at random.
# Target: Stb4 (UniProt P50104)
# Assay: PBM E-score (8-mer binding enrichment) (E-score (-0.5 to 0.5)); higher = stronger / more preferred TF binding
# Details: protein concentration: 200 nM; construct: GST-DNA-binding domain
# Experimental: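 Universal 'all 10-mer' protein binding microarrays (Agilent AMADID 015681) probed with GST-tagged S. cerevisiae TFs (full-length or DBD) made by in vitro transcription/translation (PURExpress), about 100-200 nM. Bound TF was detected with fluorescent anti-GST. Each ungapped 8-mer (which stands for itself and its reverse complement) is scored by the PBM enrichment score (E-score), a modified Wilcoxon-Mann-Whitney statistic from -0.5 to +0.5, computed with the Universal PBM Analysis Suite. Scale: above 0.35 generally sequence-specific binding.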
# UniProt P50104, sequence (P50104 whole entry): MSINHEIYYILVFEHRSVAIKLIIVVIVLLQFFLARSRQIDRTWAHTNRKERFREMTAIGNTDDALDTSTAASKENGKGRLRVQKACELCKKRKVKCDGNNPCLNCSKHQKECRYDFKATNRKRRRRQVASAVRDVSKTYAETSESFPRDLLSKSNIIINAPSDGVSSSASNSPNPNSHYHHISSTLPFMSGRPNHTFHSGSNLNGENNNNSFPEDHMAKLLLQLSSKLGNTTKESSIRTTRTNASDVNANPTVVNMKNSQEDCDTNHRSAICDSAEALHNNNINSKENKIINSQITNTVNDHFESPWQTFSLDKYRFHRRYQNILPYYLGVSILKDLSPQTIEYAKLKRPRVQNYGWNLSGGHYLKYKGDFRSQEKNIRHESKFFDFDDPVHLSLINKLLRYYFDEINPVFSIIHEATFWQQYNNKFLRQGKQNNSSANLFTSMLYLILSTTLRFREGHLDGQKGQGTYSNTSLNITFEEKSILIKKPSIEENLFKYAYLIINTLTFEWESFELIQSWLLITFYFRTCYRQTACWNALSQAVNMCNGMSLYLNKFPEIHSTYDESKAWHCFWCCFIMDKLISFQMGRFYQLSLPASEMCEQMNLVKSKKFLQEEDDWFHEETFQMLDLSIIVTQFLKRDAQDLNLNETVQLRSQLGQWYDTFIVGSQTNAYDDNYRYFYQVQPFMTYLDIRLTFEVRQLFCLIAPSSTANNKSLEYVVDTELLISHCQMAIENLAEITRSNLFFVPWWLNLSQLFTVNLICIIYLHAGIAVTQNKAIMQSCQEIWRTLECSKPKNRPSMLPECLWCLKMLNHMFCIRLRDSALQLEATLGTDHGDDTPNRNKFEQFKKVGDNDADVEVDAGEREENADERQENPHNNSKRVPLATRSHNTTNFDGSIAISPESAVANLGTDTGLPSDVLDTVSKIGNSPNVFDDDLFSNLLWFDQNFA
row,Sequence,PBM E-score
1,AGACAGCA,-0.0333
2,AAAGTGAC,-0.123
3,ACTTCGGA,0.458
4,GAAAAGTC,-0.011
5,CTGAGCTC,-0.172
6,ACCCTCGG,0.426
7,ACCCCGAG,0.333
8,CACCTCCA,-0.167
9,GTCTCCGA,0.352
10,GTGACCAA,-0.203
11,CTTCCCGC,0.2
12,AGAAGGGG,-0.169
13,GCCCGACA,0.187
14,CAGGAAGG,-0.208
15,AATATTCC,0.347
16,ATACCGAG,0.377
17,ATCGGGGA,0.243
18,GATCCCAA,-0.0342
19,CGTCGGAC,0.269
20,CAGTTCCG,0.364
21,CGGTAACA,0.238
22,CCATTGGA,-0.213

row,Sequence,PBM E-score
1,CGGATCAG,0.33
2,ATCAAGGC,-0.111
3,TCGGAAGA,0.455
4,ACCTCGAA,-0.105
5,ACGTTTTC,0.0722
6,GCCGAACC,0.395
7,ACCACCAA,0.031
8,ACTCGGTC,0.204
9,AGCTCGTG,0.0631
10,GACCCTGC,0.1
11,CCTGAACC,-0.232
12,AGGTTCGA,-0.0841
13,GACGGGTA,0.267
14,ATCTTCCC,0.226
15,CGATTCTC,0.0534
16,ATCGAGAA,-0.157
17,CCGGATCC,0.395
18,GAATGCGA,0.0718
19,AGCTCCGG,0.301
20,CTCGGGAC,0.45
21,CTACCGAA,0.365
22,AGCCGACC,0.293

row,Sequence,PBM E-score
1,ATTTCGGC,0.371
2,CGCAGGAA,-0.0189
3,CTATCGGC,0.26
4,TTCAGAAA,-0.23
5,ACGACCCG,0.251
6,CCTATGAG,-0.227
7,TCCCGGAA,0.407
8,ACTCGGTG,0.124
9,CCAGACGG,-0.0564
10,GAAGTTGA,-0.085
11,AGTTTCCA,-0.103
12,AACCCGCA,0.156
13,ACCCGTTA,0.269
14,TCATCGGA,0.403
15,AGATTCCT,-0.216
16,AGTTTGAG,-0.092
17,ATCCTCGG,0.417
18,GAACCGTA,0.0316
19,TCCGGAAA,0.439
20,CGCCCGAA,0.293
21,CGTGCCGA,0.405
22,CATCCGAG,0.481

row,Sequence,PBM E-score
1,AACCCGAC,0.324
2,ATTCAACC,0.00448
3,CCCCCGGA,0.176
4,ATGATCCG,0.397
5,AGTCCCGA,0.389
6,CCGAGTAC,0.383
7,CGGGCTGA,0.0911
8,GGGAAGGA,0.0823
9,CCATAAGG,-0.314
10,AACCTCGG,0.452
11,ATGAAGGG,-0.114
12,TAGCCGAA,0.446
13,ATCGGCCG,0.305
14,CCATAGCC,0.0889
15,ATCCGGAA,0.436
16,AGTCCCGG,0.304
17,AGGTCCCG,0.325
18,ACGAAGTA,-0.0487
19,ATGTAAAG,-0.162
20,CAGATCTG,-0.205
